Shown are actives, neighbours in structure and some others; about 0.92% of the full set was active somewhere.
AGP1 TOR yeast = modulators of TOR pathway AGP1-GFP in S. cerevisiae; S. cerevisiae AGP1-GFP multiplex flow cytometry, 3 h; GFP as percent of DMSO wells; GFP response vs DMSO, % at 10 µM; 320,000 tested, 0.02% active;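 active means GFP response relative to DMSO above a set limit, near screen average plus 3 SD, cut at about 150% in these data; inconclusive means fewer than 70 cells counted for the yeast strain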;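 further: median GFP channel fluorescence of the gated AGP1 strain per well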
CIT2-GFP yeast = yeast TOR pathway CIT2-GFP modulation; AID 2029; GFP response vs DMSO, % at 10 µM; 320,000 tested, 0.065% active; S. cerevisiae CIT2-GFP strain, flow cytometry, 3 h; 100 means same as DMSO wells;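 active means GFP response relative to DMSO above a set limit, near the screen mean plus 3 SD, cut at about 150% in these data; inconclusive means Fewer than 70 cells measured for a yeast strain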;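 further: ratio of well median GFP fluorescence to mean of DMSO wells on the plate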
LAP4-GFP MLPCN = modulators of TOR pathway LAP4-GFP in S. cerevisiae; GFP response vs DMSO, % at 10 µM; 320,000 tested, 0.34% active; S. cerevisiae LAP4-GFP multiplex, flow cytometry GFP, 3 h; median GFP as percent of DMSO wells;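 active means GFP response vs DMSO above a set limit, about the screen mean plus 3 SD, cut at about 150% in these data; inconclusive means under 70 cell events counted for the yeast strain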
RPL19A-GFP yeast = yeast TOR pathway RPL19A-GFP modulation | S. cerevisiae RPL19A-GFP strain, flow cytometry, 3 h; stronger effect = lower value | percent response vs DMSO, % at 10 µM | 330,000 tested, 0.3% active | AID 2025;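 active means percent response vs DMSO below 50%; inconclusive means fewer than 70 events counted for the yeast strain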;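 further: median channel GFP fluorescence of the barcoded RPL19A-GFP strain; ratio of sample median GFP to plate DMSO average so 100% = DMSO; lower means less RPL19A-GFP as with rapamycin TOR inhibition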
MEP2 TOR yeast = yeast TOR pathway MEP2-GFP modulation; 330,000 tested, 0.51% active; S. cerevisiae MEP2-GFP strain, flow cytometry GFP, 3 h; 100% = DMSO control level; AID 2016; GFP response vs DMSO, % at 10 µM;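 active means GFP response versus DMSO above a set limit, roughly screen mean plus 3 SD, cut at about 180% in these data; inconclusive means fewer than 70 cells counted for a yeast strain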;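 further: median GFP fluorescence of the barcode-gated MEP2-GFP cells per well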
Numbers without * were called inactive; ? = inconclusive; . = no result shown; [ ] = dose if it differs, or a comment.

SMILES	AGP1 TOR yeast	CIT2-GFP yeast	LAP4-GFP MLPCN	RPL19A-GFP yeast	MEP2 TOR yeast
Cc1cc(NC(=O)c2ccc(Br)o2)ccc1NC(=O)c1ccco1	?	?	70	45*[may fluoresce violet]	238*[may fluoresce violet]
CC(C(=O)NCCc1ccc(F)cc1)N1CCN(Cc2ccccc2)CC1 (stereo unspecified)	107	119	139	103	213*
CCc1nnc2n1N=C(c1ccc(Cl)cc1)CS2	?	?	74	29*[may fluoresce violet]	744*[may fluoresce violet]
O=C(Nc1ccc(Cl)cc1)C1C2C=CC3(O2)C1C(=O)N(CCN1CCCCC1)C3C(=O)NC1CCCCC1 (stereo unspecified)	18	?	83	58	387*[may fluoresce violet]
Cc1ccc(Oc2nc3ccccn3c(=O)c2/C=C(\C#N)C(=O)NC2CCS(=O)(=O)C2)c(C)c1 (stereo unspecified)	96	102	88	100	104
COc1ccc(CNC(=O)C(CC(C)C)NC(=O)c2ccccc2C)cc1 (stereo unspecified)	18	?	74	51	200*[may fluoresce violet]
Cc1[nH][nH]c(=O)c1C(c1ccc(N(C)C)c(Br)c1)c1c(C)[nH][nH]c1=O	94	73	172*	92	99
Clc1ccc(OCCSc2nnnn2C2CCCCC2)cc1	.	?	102	57	236*[may fluoresce violet]
CCOc1cc(C(=O)Nc2nnc(S(=O)(=O)N3CCOCC3)s2)cc(OCC)c1OCC	?	?	65	14*[may fluoresce violet]	210*[may fluoresce violet]
COc1cc(OC)cc(C(=O)NC(C(=O)NNC(=O)c2cc(Cl)ccc2OC)C(C)C)c1 (stereo unspecified)	111	101	105	108	106
CCCCNC(=O)CCC(=O)Nc1ccc2nc(N3CCOCC3)cc(C)c2c1	99	91	97	95	98
CCOC(=O)c1c(S(=O)(=O)NCCCc2ccco2)c(C)n(C)c1C	104	98	97	99	95
Cc1cc(C(=O)CN2C(=O)NC3(CCCc4ccccc43)C2=O)c(C)n1Cc1cccs1 (stereo unspecified)	106	103	100	104	113
Cc1cccc(OCC(=O)Nc2ccc3c(C)cc(=O)oc3c2)c1	85	92	83	95	89
NC1=NC(=O)C(CC(=O)c2ccc(Cl)cc2)S1 (stereo unspecified)	94	96	125	98	183*
COc1cccc(NC(=O)Nc2ccc3c(c2)nnn3C)c1	25	98	88	60	184*
C[C@]12CC[C@H]3C(=CCc4cc(O)ccc43)[C@@H]1CCC2=O	88	78	157*	103	105
Cc1ccccc1NC(=O)CCCNC(=O)c1ccc(Cl)cc1	?	?	?	27*[may fluoresce violet]	?
CCOc1ccc(OCc2ccc(C(=O)N/N=C(\C)c3ccccn3)cc2)cc1	93	105	138	91	110
Cc1onc(-c2ccccc2)c1C(=O)NNC(=S)NC(=O)c1ccc(Cl)cc1Cl	104	106	100	105	105
OC1OC[C@@H](O)[C@H](O)[C@H]1O (stereo partly specified)	88	86	105	100	95
CCN(c1cc(C)cc(C)c1)S(=O)(=O)c1nnc(NC(=O)C(C)(C)C)s1	15	?	74	97	647*[may fluoresce violet]
CCOC(=O)C1=C(COC(=O)CNC(=O)c2ccc(Cl)cc2Cl)NC(=O)NC1C (stereo unspecified)	110	98	108	104	101
CCCN1CCN(C(=O)c2cn(CC(C)C)c(=O)c3cc(OC)c(OC)cc23)CC1	77	82	89	87	110
Cc1ccc(Sc2ncccc2C(=O)N(C)Cc2cccs2)c(C)c1	97	100	89	101	103
SMILES	AGP1 TOR yeast	CIT2-GFP yeast	LAP4-GFP MLPCN	RPL19A-GFP yeast	MEP2 TOR yeast
Cc1cc(/C=C2/SC(=S)N(c3ccc([N+](=O)[O-])cc3)C2=O)c(C)n1-c1cccnc1	97	142	115	103	144
COC1=C(Nc2ccccc2OC)C(=O)c2ccccc2C1=O	100	91	109	98	98
COc1ccc(C(=O)Nc2nnc(S(=O)(=O)N3CCOCC3)s2)cc1	99	103	105	101	110
COc1ccc(/C(C)=N/NC(=O)CNC(=O)COc2ccccc2)c(OC)c1	97	98	90	97	97
COCCCn1c(O)c(/C=C2\N=C(C#N)C(=Nc3ccc(C)cc3)O2)sc1=S	?	?	77	41*[may fluoresce violet]	756*[may fluoresce violet]
O=C(N1CCN(Cc2ccc3c(c2)OCO3)CC1)C(Cl)(Cl)Cl	96	103	86	99	96
O=C(Cn1ccn(-c2ccc(F)c(F)c2)c(=O)c1=O)NCCc1ccccc1	100	98	98	100	103
CC(Oc1ccc(Br)cc1)C(=O)Nc1cc(Cl)ccc1N1CCN(C)CC1 (stereo unspecified)	109	101	106	104	101
COC(=O)c1cc(S(=O)(=O)C(C)C)c(S(C)=O)s1 (stereo unspecified)	?	?	78	32*[may fluoresce violet]	435*[may fluoresce violet]
N/C(=N/OC(=O)c1ccccc1Cl)c1ncc([N+](=O)[O-])s1	?	?	125	70	741*[may fluoresce violet]
O=C(Nc1ccc(Nc2ccccc2)cc1)c1ccc(Cl)cc1	101	105	118	99	105
CCCN1C(=O)c2cc(C(=O)Nc3ccc(OC)c(OC)c3)ccc2C1Nc1ccc(OC)c(OC)c1 (stereo unspecified)	106	108	92	122	125
N#C/C(C(=O)Nc1ccc(Cl)cc1)=C(/S)Nc1ccccc1	84	115	194*	101	110
CCN(CC)CCNC(=O)Cn1c(-c2ccccn2)nc2ccccc21	103	128	144	99	180*
O=C(CN1CCOCC1)N1CCc2ccccc2C(c2ccccc2)C1 (stereo unspecified)	.	?	93	25*[may fluoresce violet]	326*[may fluoresce violet]
O=C(Nc1nc(-c2ccccn2)cs1)c1ccc(Cl)s1	22	?	312*[may fluoresce violet]	69	233*[may fluoresce violet]
CCc1ccc(C2CC(c3ccco3)=NN2S(C)(=O)=O)cc1 (stereo unspecified)	111	156*	142	109	215*
Cc1cc(C)cc(N(CC(=O)NC2CCCC2)C(=O)CCC(=O)Nc2nc(C)cs2)c1	91	92	92	92	91
CCN(CC)C(=O)c1ccccc1NC(=O)CN1C(=O)c2ccccc2S1(=O)=O	97	99	94	95	91
COc1ccccc1NC(=O)C(C)OC(=O)CCC1CCCCC1 (stereo unspecified)	93	103	81	107	113
Cc1cccn2c(=O)c3cc(C#N)c(=NC(=O)c4ccccc4)n(Cc4ccco4)c3nc12	22	?	96	44*[may fluoresce violet]	257*[may fluoresce violet]
COc1ccc(CN2CCN(c3ncccn3)CC2)c(C)c1C	110	138	135	89	189*
O=C1CN(C(=O)N[C@@H](Cc2ccccc2)C(=O)N[C@H](Cc2ccccc2)C(=O)O)c2ccccc2N1	?	?	86	14*[may fluoresce violet]	242*[may fluoresce violet]
Cc1ccc(SCC(=O)NNC(=O)CCS(=O)(=O)c2ccccc2)cc1	107	124	91	104	114
Cc1ccc2[nH]c3c(=O)n(CC(=O)Nc4ccccc4N4CCN(C)CC4)ncc3c2c1	?	?	56	43*[may fluoresce violet]	258*[may fluoresce violet]

Bioassay records (PubChem)
